Laboratory results reported in PubChem BioAssay (NCI).
About 79,000 compounds went through this panel and 15% of them were active in at least one assay; those are over-represented in the sample as a whole. A number with no mark means an inactive call. Activity calls are given as the source filed them. Cut-off read from the data, not from the text of the source: active = growth inhibition above about 70%; inactive = the rest.

What was measured:
[1] = NCI Yeast Anticancer Drug Screen. Data for the rad50 strain (AID 155);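 note: 0% = growth of vehicle-only cultures of the same strain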; conditions: S. cerevisiae rad50 strain growth inhibition, stronger effect = higher value
Method in brief: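 Vehicle-treated cultures provide the reference for the growth inhibition reported for compound-exposed, repair-deficient yeast.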

[2] = NCI Yeast Anticancer Drug Screen. Data for the mec2-1 strain (AID 157); conditions: S. cerevisiae mec2-1 strain, stronger effect = higher value
Method in brief: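 Yeast mec2-1 mutant treated with compound. Readout: growth inhibition vs vehicle controls.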

[3] = NCI Yeast Anticancer Drug Screen. Data for the sgs1 mgt1 strain (AID 161);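 note: 0% = growth of cultures given vehicle only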; conditions: S. cerevisiae sgs1 mgt1 strain, stronger effect = higher value
Method in brief: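 Test agents were incubated with a DNA-repair-mutant yeast strain. Growth was then read and compared against vehicle-treated controls.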

[4] = NCI Yeast Anticancer Drug Screen. Data for the cln2 rad14 strain (AID 165);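 note: 0% = growth equal to vehicle treated cultures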; conditions: S. cerevisiae cln2 rad14 strain, stronger effect = higher value
Method in brief: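 cln2 rad14 yeast strain; compound exposure; growth inhibition read vs vehicle controls.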

[5] = NCI Yeast Anticancer Drug Screen. Data for the bub3 strain (AID 167); conditions: S. cerevisiae bub3 mutant strain, stronger effect = higher value
Method in brief: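 Mutant yeast screening strain plus compound; vehicle-treated cultures serve as the 0% inhibition reference.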

[6] = NCI Yeast Anticancer Drug Screen. Data for the mlh1 rad18 strain (AID 175); conditions: S. cerevisiae mlh1 rad18 strain growth inhibition, stronger effect = higher value
Method in brief: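 Yeast w/ defined DNA-repair lesions; compound exposure; growth vs vehicle controls → % inhibition.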

[7] = at 5.0 µM (retest, dose inferred, filed as 0.5)
[8] = at 50.0 µM (retest, dose inferred, filed as 5.0)

Row | Structure (SMILES) | growth inhibition [1, 7] | growth inhibition [1, 8] | growth inhibition ([1]; at 50.0 µM) | growth inhibition [2, 7] | growth inhibition [2, 8] | growth inhibition ([2]; at 50.0 µM) | growth inhibition [3, 7] | growth inhibition [3, 8] | growth inhibition ([3]; at 50.0 µM) | growth inhibition [4, 7] | growth inhibition [4, 8] | growth inhibition ([4]; at 50.0 µM) | growth inhibition [5, 7] | growth inhibition [5, 8] | growth inhibition ([5]; at 50.0 µM) | growth inhibition [6, 7] | growth inhibition [6, 8] | growth inhibition ([6]; at 50.0 µM)
1 | O=C(N/C(=C/c1ccc(Cl)cc1Cl)c1nc2ccccc2s1)c1ccccc1 | 27% | 98% (active) | 98.6% (active) | 13% | 98% (active) | 97.7% (active) | 56% | 99% (active) | 98.9% (active) | 14% | 98% (active) | 98.1% (active) | 31% | 98% (active) | 98% (active) | 26% | 98% (active) | 98.2% (active)
2 | CC(C(=O)c1ccc(Cl)cc1)C1OC(=O)C(Cl)=C1Cl (configuration not stated) | 43% | 54% | 90.8% (active) | 37% | 51% | 93.4% (active) | 43% | 70% (active) | 92.9% (active) | 32% | 43% | 87.7% (active) | 40% | 72% (active) | 91.5% (active) | 56% | 71% (active) | 91.7% (active)
3 | Cc1cc2nc3ccc(N)cc3oc-2cc1=[N+](C)C | 6% | 95% (active) | 95.6% (active) | 14% | 96% (active) | 92.8% (active) | -9% | 91% (active) | 74% (active) | -12% | 93% (active) | 81.5% (active) | -8% | 94% (active) | 78.2% (active) | 7% | 92% (active) | 3.8%
4 | O=C(CNCc1ccccc1)c1ccc(Cl)cc1 | -3% | -6% | 11.6% | -2% | 6% | 1.45% | -3% | 17% | 8.4% | -1% | -22% | 24.6% | -2% | 35% | -7.85% | -4% | 14% | 14.5%
5 | CC(C)CCCC(O)CNCc1ccccc1 (configuration not stated) | 9% | 27% | -1.95% | 17% | 38% | 11.4% | 13% | -11% | 28.2% | 13% | 36% | -18.9% | 5% | 44% | 82% (active) | 7% | 15% | 10.2%
6 | OCCN(CCO)c1cc(/C=C/c2ccnc3ccccc23)nc2ccccc12 | 7% | 32% | 60.5% | 1% | 23% | 28.6% | 12% | 47% | 28.6% | -1% | 43% | 61.5% | 1% | -13% | -12.6% | 9% | 35% | 53.4%
7 | Cn1c2nc(-[n+]3ccccc3)nc-2c([O-])n(C)c1=O | 1% | 3% | -15.8% | 3% | 7% | -2.25% | -1% | 39% | 2.1% | -2% | 7% | 70% (active) | -1% | 0% | -6.95% | -1% | 8% | -8.75%
8 | COC(=O)C1(C)CCCC2(C)C3CCC4CC3(C=C4CO)CCC12 (configuration not stated) | 32% | 96% (active) | 53% | 24% | 98% (active) | 43.1% | 35% | 99% (active) | 86.5% (active) | 36% | 91% (active) | 73.5% (active) | 24% | 98% (active) | 80.7% (active) | 41% | 98% (active) | 50.4%
9 | O=C(O)CCC(=O)NCCNC(=O)CC(=O)O | -152% | -162% | 10.7% | -52% | -51% | -14.8% | -57% | -63% | 43% | -52% | -48% | 36.3% | -68% | -79% | -1.55% | -116% | -107% | 9%
10 | COc1cc(NCCCCCCCC2CCCCN2)c2ncccc2c1 (configuration not stated) | -1% | 95% (active) | 86.2% (active) | 6% | 96% (active) | 79% (active) | 11% | 98% (active) | 98.5% (active) | 0% | 94% (active) | 96.5% (active) | 0% | 88% (active) | 98.5% (active) | 32% | 96% (active) | 98.4% (active)
11 | Cc1nc(-c2ccc(N=Cc3ccc(N(CCOS(C)(=O)=O)CCOS(C)(=O)=O)cc3)cc2)cs1 | 1% | 46% | 46.5% | -24% | 9% | 7.75% | -2% | 17% | 21.1% | -2% | 33% | -45.7% | -3% | -10% | -2.55% | 12% | 54% | 71.8% (active)
12 | Cc1ccc(NC(=O)CSC(N)=O)cc1C | 4% | 22% | 81.5% (active) | 1% | 40% | 70.1% (active) | 1% | 30% | 87.3% (active) | 1% | 9% | 58.5% | 5% | 69% | 86.2% (active) | 8% | 20% | 72% (active)
13 | O=[N+]([O-])/C(C=Nc1ccccc1)=C/Nc1ccccc1 | -17% | 51% | 71.5% (active) | -10% | 33% | 67.3% | 2% | 46% | 83.5% (active) | -6% | 48% | 37.5% | 16% | 73% (active) | 31.6% | -15% | 83% (active) | 76.6% (active)
14 | CN1CC[N+](C)(Cc2ccc(C[N+]3(C)CC[N+](C)(Cc4ccc(CCl)cc4)CC3)cc2)CC1 (configuration not stated) | 2% | 97% (active) | 99.2% (active) | 4% | 95% (active) | 99.4% (active) | 2% | 83% (active) | 99.4% (active) | -3% | 95% (active) | 98.1% (active) | 1% | 98% (active) | 99.5% (active) | 2% | 98% (active) | 99.3% (active)
15 | COc1ccc2c(c1)CCc1c(CO)c(COC(=O)NC(C)C)n(C)c1-2 | 87% (active) | 90% (active) | 95.8% (active) | 98% (active) | 91% (active) | 97.7% (active) | 96% (active) | 92% (active) | 96.5% (active) | 3% | 85% (active) | 93.5% (active) | 5% | 40% | 79.3% (active) | 59% | 93% (active) | 88.8% (active)
16 | Oc1c(Cl)cc(Cl)cc1C=NCCSc1ccc(Cl)cc1 | 33% | 99% (active) | 92.2% (active) | 30% | 99% (active) | 93.8% (active) | 27% | 99% (active) | 94.8% (active) | 23% | 99% (active) | 93.2% (active) | 45% | 99% (active) | 93.9% (active) | 49% | 99% (active) | 92.7% (active)
17 | N#CN1CCCC(O)c2sc3ccccc3c2CC1 (configuration not stated) | 3% | 9% | 56.4% | 1% | 17% | 11.5% | 1% | 3% | 38.9% | 3% | -7% | 9.85% | -2% | 1% | 7.3% | -1% | -1% | -0.65%
18 | [O-][n+]1c2c(cc3ccccc31)Cc1ccccc1-2 | 2% | 31% | 21.7% | 3% | 19% | 35% | -3% | 5% | -22.6% | 4% | 3% | 20.4% | 7% | 29% | 24.4% | 3% | 20% | 30.7%
19 | COc1ccc(C(=O)[O][Sn]([c]2ccccc2)([c]2ccccc2)[c]2ccccc2)c(OC)c1OC | 100% (active) | 99% (active) | 98.7% (active) | 100% (active) | 100% (active) | 99.1% (active) | 99% (active) | 99% (active) | 98.8% (active) | 99% (active) | 99% (active) | 88.2% (active) | 100% (active) | 100% (active) | 98.9% (active) | 99% (active) | 99% (active) | 98.4% (active)
